SMILES strings stand for the structures. About 3,300 (8.5%) of roughly 39,000 compounds were called active. The sample as a whole holds a higher share of actives than the screen did.

This assay deals with HepG2. Description: cytotoxicity call (relative viability < 0.9). The conditions noted are these: 10 µM.
Consider `O=C(CCCCCCC(=O)N/N=C/c1cccc(B(O)O)c1)NO`, for which the cytotoxicity call is “inactive”. The entry for `C[C@@H]1CN([C@@H](C)CO)S(=O)(=O)c2ccc(-c3cccc(C#N)c3)cc2O[C@@H]1CN(C)C(=O)c1cccnc1` is “inactive”; for `Cc1ccc(-c2nc(Nc3cccc(Cl)c3)sc2C)cc1` it is “inactive”; for `COC(=O)CCCCCCC(=O)N/N=C/[C@H](O)[C@@H](O)[C@@H](O)[C@H](O)C(=O)O` it is “inactive”. `C[C@H]1CN([C@@H](C)CO)S(=O)(=O)c2ccc(-c3cccnc3)cc2O[C@H]1CN(C)C(=O)c1ccc2c(c1)OCO2`: the cytotoxicity call was “inactive”.

On to `C[C@@H]1CCCCO[C@@H](CN(C)CC2CCCCC2)[C@@H](C)CN([C@H](C)CO)C(=O)c2cc(NC(=O)c3ccccc3)ccc2O1`, for which the cytotoxicity call was “active”. The entry for `C[C@@H]1CCCCO[C@H](CN(C)C(=O)Nc2ccc(F)cc2)[C@H](C)CN([C@@H](C)CO)C(=O)c2cc(NS(=O)(=O)c3ccc(F)cc3)ccc2O1` is “inactive”; for `COc1cc(Nc2ncc3c(n2)-c2ccc(Cl)cc2C(c2c(F)cccc2OC)=NC3)ccc1C(=O)O` it is “active”. The entry for `COc1cccc(S(=O)(=O)Nc2ccc3c(c2)C(=O)N(C)C[C@H](OC)[C@@H](C)CN(C(=O)Cc2cccnc2)[C@@H](C)CO3)c1` is “inactive”; for `C[C@H]1CN([C@@H](C)CO)C(=O)c2cccc(NC(=O)CCCCCC(=O)Nc3ccccc3N)c2O[C@@H]1CN(C)C(=O)Nc1ccc(C(F)(F)F)cc1` it is “inactive”; for `Cc1noc(C)c1NC(=O)Nc1ccc2c(c1)C(=O)N([C@@H](C)CO)C[C@@H](C)[C@@H](CN(C)Cc1ccc3c(c1)OCO3)OCCCC[C@H](C)O2` it is “inactive”. The entry for `C[C@H]1CN([C@@H](C)CO)C(=O)c2cccc(NS(=O)(=O)c3ccc(Cl)cc3)c2O[C@H]1CN(C)Cc1ccc(C(=O)Nc2ccccc2N)cc1` is “inactive”.

Take `Cc1ccc(OC(=O)N(C)C[C@@H]2OCc3ccccc3-c3ccccc3C(=O)N([C@H](C)CO)C[C@H]2C)cc1`: the cytotoxicity call was “inactive”. The entry for `Cc1noc(C)c1S(=O)(=O)Nc1ccc2c(c1)CC(=O)N([C@H](C)CO)C[C@@H](C)[C@H](CN(C)Cc1ccc3c(c1)OCO3)O2` is “inactive”; for `C[C@H](CO)N1C[C@H](C)[C@H](CN(C)Cc2ccc3c(c2)OCO3)OCCCC[C@H](C)Oc2ccc(NC(=O)Nc3cccc4ccccc34)cc2C1=O` it is “active”; for `COCCNCc1ccc(-c2cc3nccc(Oc4ccc(NC(=S)NC(=O)Cc5ccc(F)cc5)cc4F)c3s2)nc1` it is “active”. With `CCN1CCN(C(=O)CN2C(=O)c3ccccc3S2(=O)=O)CC1`, the cytotoxicity call is “inactive”. The entry for `Cn1cnc(S(=O)(=O)N2CC[C@H](O)[C@@H]2Cc2cnn(C)c2)c1` is “inactive”; for `CO[C@H]1CN(C)C(=O)c2ccc(NS(C)(=O)=O)cc2OC[C@@H](C)N(C(=O)CN(C)C)C[C@@H]1C` it is “inactive”; for `C[C@@H]1CN([C@H](C)CO)C(=O)c2cc(NC(=O)Nc3ccc(C(F)(F)F)cc3)ccc2O[C@@H]1CN(C)Cc1ccccc1` it is “active”. The entry for `C[C@@H]1CCCCO[C@H](CN(C)C(=O)CCC(F)(F)F)[C@@H](C)CN([C@H](C)CO)C(=O)c2cc(NC(=O)CCC(F)(F)F)ccc2O1` is “inactive”.

With `C[C@@H]1CN([C@H](C)CO)C(=O)c2cc(NC(=O)Nc3ccc4c(c3)OCO4)ccc2O[C@@H]1CN(C)Cc1ccc(Oc2ccccc2)cc1`, the cytotoxicity call was “active”. The entry for `C[C@H](CO)N1C[C@H](C)[C@H](CN(C)S(C)(=O)=O)Oc2ccc(NS(=O)(=O)c3ccccc3)cc2C1=O` is “inactive”; for `CCn1c(=O)c(-c2cc(NC(=O)Nc3ccccc3)c(F)cc2Br)cc2cnc(NC)cc21` it is “active”; for `COc1ccc(NC(=O)Nc2ccc3c(c2)C(=O)N([C@@H](C)CO)C[C@@H](C)[C@H](CN(C)Cc2ccc(Cl)c(Cl)c2)OCCCC[C@H](C)O3)cc1` it is “inactive”. The entry for `C[C@H](CO)N1C[C@H](C)[C@H](CN(C)Cc2ccc(Cl)c(Cl)c2)Oc2ccc(NS(=O)(=O)c3ccccc3)cc2C1=O` is “inactive”; for `C[C@@H]1CN([C@@H](C)CO)C(=O)c2cc(NS(=O)(=O)c3cccs3)ccc2O[C@@H]1CN(C)S(=O)(=O)c1cn(C)cn1` it is “inactive”; for `O=C(C[C@H]1CC[C@@H](NS(=O)(=O)c2ccc(F)cc2)[C@@H](CO)O1)NCc1ccc(Cl)c(Cl)c1` it is “inactive”.

As to `C#CC1(O)CCC2C3CCC4=CC(=O)CCC4C3CCC21CC` (centres undefined), the cytotoxicity call was “inactive”. The entry for `CCS(=O)(=O)N1CCc2ccc(N)cc2C1` is “inactive”; for `O=C(C[C@H]1C[C@H]2c3cc(NC(=O)C4CCOCC4)ccc3O[C@H]2[C@@H](CO)O1)NCCN1CCCCC1` it is “inactive”; for `C[C@H](CO)N1C[C@H](C)[C@H](CN(C)C(=O)NC2CCCCC2)OCCCC[C@H](C)Oc2ccc(NC(=O)Cc3ccccc3)cc2C1=O` it is “inactive”. `Cc1noc(C)c1S(=O)(=O)Nc1ccc2c(c1)C(=O)N([C@@H](C)CO)C[C@H](C)[C@H](CN(C)S(C)(=O)=O)O2`: the cytotoxicity call is “inactive”. The entry for `C[C@@H]1CN([C@H](C)CO)C(=O)c2cc(NS(=O)(=O)c3ccc(Cl)cc3)ccc2O[C@@H]1CN(C)Cc1ccc(Oc2ccccc2)cc1` is “active”; for `O=c1c(O)c(-c2ccc(O)cc2)oc2ccccc12` it is “active”; for `COCC(=O)Nc1ccc2c(c1)C(=O)N(C)[C@H]1CC[C@@H](CC(=O)N3CCc4ccccc4C3)O[C@H]1CO2` it is “inactive”. For `CC(C)NC(=O)N(C)C[C@H]1Oc2c(NS(=O)(=O)c3ccccc3)cccc2C(=O)N([C@H](C)CO)C[C@H]1C`, the cytotoxicity call was “active”. Regarding `C[C@@H]1CN([C@@H](C)CO)C(=O)c2cccc(NC(=O)c3cnccn3)c2O[C@@H]1CN(C)S(=O)(=O)c1cccs1`, the cytotoxicity call is “inactive”.

For the molecule `C[C@@H]1CN([C@@H](C)CO)C(=O)c2cc(NC(=O)Cc3ccccc3)ccc2O[C@H]1CN(C)Cc1ccc(C(=O)Nc2ccccc2N)cc1`, the cytotoxicity call is “inactive”. With `COc1ccc(NC(=O)Nc2ccc3c(c2)CC(=O)N([C@@H](C)CO)C[C@@H](C)[C@H](CN(C)Cc2ccc(C(F)(F)F)cc2)O3)cc1`, the cytotoxicity call was “active”. The entry for `COc1ccc(CN(C)C[C@@H]2OCCCC[C@@H](C)Oc3ccc(NC(=O)Nc4ccc(C(F)(F)F)cc4)cc3C(=O)N([C@@H](C)CO)C[C@@H]2C)cc1` is “active”; for `C[C@@H]1CN([C@H](C)CO)C(=O)c2cccc(NC(=O)Nc3ccc(F)cc3)c2O[C@H]1CN(C)Cc1ccc(C(=O)Nc2ccccc2N)cc1` it is “inactive”. The entry for `CC(=O)N1CCC(C(=O)N2CCC(n3cc(C(C)(C)N)nn3)CC2)CC1` is “inactive”; for `COc1cc([C@H]2OC[C@@H]3[C@H]2CO[C@H]3c2cc(OC)c(O[C@@H]3O[C@H](CO)[C@@H](O)[C@H](O)[C@H]3O)c(OC)c2)cc(OC)c1OC` it is “inactive”.

Turning to `C[C@H]1CN([C@@H](C)CO)C(=O)c2cc(NC(=O)Cc3ccccc3)ccc2O[C@H]1CN(C)Cc1ccc(-c2ccccc2)cc1`, the cytotoxicity call is “inactive”. With `CC(C)NC(=O)N(C)C[C@H]1OCCCC[C@H](C)Oc2ccc(NC(=O)Nc3ccccc3)cc2C(=O)N([C@H](C)CO)C[C@@H]1C`, the cytotoxicity call is “inactive”.

Consider `C[C@H](CO)N1C[C@H](C)[C@H](CN(C)C(=O)Nc2ccc3c(c2)OCO3)Oc2ccc(NC(=O)c3ccncc3)cc2CC1=O`, for which the cytotoxicity call is “inactive”. Regarding `C[C@@H]1CN([C@H](C)CO)C(=O)c2cc(-c3ccc(C(=O)N(C)C)cc3)cnc2O[C@@H]1CN(C)C(=O)CN(C)C`, the cytotoxicity call was “inactive”. On to `Cc1noc(C)c1NC(=O)Nc1ccc2c(c1)C(=O)N([C@H](C)CO)C[C@@H](C)[C@H](CN(C)C(=O)Nc1ccc(C(F)(F)F)cc1)OCCCC[C@@H](C)O2`, for which the cytotoxicity call is “inactive”.

With `COc1ccc(NC(=O)Nc2cccc3c2O[C@@H](CN(C)C(=O)Nc2ccc(C(F)(F)F)cc2)[C@H](C)CN([C@@H](C)CO)C3=O)cc1`, the cytotoxicity call was “inactive”.

`C[C@H]1CN([C@@H](C)CO)C(=O)c2cc(NS(=O)(=O)c3cn(C)cn3)ccc2O[C@@H]1CN(C)CC1CCCCC1`: the cytotoxicity call is “inactive”.

For `COc1ccc(NC(=O)N(C)C[C@@H]2OCCCC[C@@H](C)Oc3ccc(NC(=O)C4CCCCC4)cc3C(=O)N([C@@H](C)CO)C[C@H]2C)cc1`, the cytotoxicity call was “inactive”.

Turning to `Cc1ccc(S(=O)(=O)Nc2ccc3c(c2)C(=O)N([C@@H](C)CO)C[C@@H](C)[C@H](CN(C)S(=O)(=O)c2ccc(F)cc2)OCCCC[C@@H](C)O3)cc1`, the cytotoxicity call was “inactive”.

`C[C@H](CO)N1C[C@H](C)[C@H](CN(C)C(=O)Nc2cccc3ccccc23)OCCCC[C@H](C)Oc2ccc(NS(=O)(=O)c3ccc(F)cc3)cc2C1=O`: the cytotoxicity call was “inactive”. The entry for `C[C@H]1CCCCO[C@H](CN(C)S(=O)(=O)c2ccccc2)[C@@H](C)CN([C@@H](C)CO)C(=O)c2cc(NC(=O)Nc3ccc4c(c3)OCO4)ccc2O1` is “active”. The entry for `COc1cc(S(=O)(=O)NCCN2CCN(S(=O)(=O)c3cc(OC)c(Cl)cc3OC)CC2)c(OC)cc1Cl` is “inactive”; for `C[C@H](CO)N1C[C@H](C)[C@H](CN(C)Cc2ccc(C(=O)Nc3ccccc3N)cc2)Oc2c(NS(=O)(=O)c3cn(C)cn3)cccc2C1=O` it is “inactive”; for `NNC(=O)Cc1nc2ccccc2[nH]1` it is “inactive”. As for `Cc1ccc(S(=O)(=O)Nc2ccc3c(c2)C(=O)N([C@@H](C)CO)C[C@H](C)[C@H](CN(C)Cc2ccc4c(c2)OCO4)OCCCC[C@H](C)O3)cc1`, the cytotoxicity call is “inactive”. For `CC(C)(C)c1ccc(CSCc2nc3ccccc3[nH]2)cc1`, the cytotoxicity call was “active”. The entry for `CCO[C@@H]1OC(C(=O)N2CCN(Cc3ccc4c(c3)OCO4)CC2)=C[C@H](c2ccc3c(c2)OCO3)[C@H]1CCCO` is “inactive”; for `C[C@H](CO)N1C[C@H](C)[C@@H](CN(C)C(=O)Nc2cccc(Cl)c2Cl)OCc2ccccc2-c2ccccc2C1=O` it is “inactive”; for `COc1ccc(S(=O)(=O)Nc2ccc3c(c2)C(=O)N([C@@H](C)CO)C[C@@H](C)[C@H](CN(C)C(=O)Nc2c(C)noc2C)OCCCC[C@H](C)O3)cc1` it is “inactive”. As for `Cc1noc(C)c1S(=O)(=O)Nc1ccc2c(c1)C(=O)N([C@@H](C)CO)C[C@@H](C)[C@@H](CN(C)Cc1ccc(C(=O)Nc3ccccc3N)cc1)OCCCC[C@H](C)O2`, the cytotoxicity call is “inactive”. As to `C[C@@H]1CCCCO[C@H](CN(C)CC2CCCCC2)[C@H](C)CN([C@@H](C)CO)C(=O)c2cc(NC(=O)C3CCCCC3)ccc2O1`, the cytotoxicity call was “inactive”.

In the case of `Cc1ccc(S(=O)(=O)N(C)C[C@@H]2Oc3ccc(NC(=O)C4CC4)cc3C(=O)N([C@H](C)CO)C[C@@H]2C)cc1`, the cytotoxicity call is “inactive”. For the molecule `COc1cccc(S(=O)(=O)N2C[C@H](O)COC[C@@H]3O[C@H](CC(=O)NCCCN4CCOCC4)CC[C@H]32)c1`, the cytotoxicity call is “inactive”. The entry for `COc1ccc(NC(=O)Nc2ccc3c(c2)CC(=O)N([C@H](C)CO)C[C@@H](C)[C@@H](CN(C)Cc2ccc(Oc4ccccc4)cc2)O3)cc1` is “active”; for `O=C(Nc1ccc(Cl)cc1C(=O)c1ccc(Cl)cc1)c1cc(Br)ccc1NS(=O)(=O)c1ccc(Cl)cc1` it is “active”; for `NS(=O)(=O)c1cccc2c1c([N+](=O)[O-])cc1[nH]c(=O)c(=O)[nH]c12` it is “inactive”. The entry for `C[C@@H]1CCCCO[C@H](CN(C)C(=O)C2CCCCC2)[C@H](C)CN([C@@H](C)CO)C(=O)c2cc(NC(=O)Nc3ccc(C(F)(F)F)cc3)ccc2O1` is “inactive”; for `C[C@H](CO)N1C[C@H](C)[C@H](CN(C)C(=O)Nc2ccccc2C(F)(F)F)OCc2ccccc2-c2c(n(C)c3ccccc23)C1=O` it is “inactive”; for `COc1ccc(NC(=O)Nc2ccc3c(c2)CC(=O)N([C@H](C)CO)C[C@@H](C)[C@H](CN(C)Cc2ccc(C(F)(F)F)cc2)O3)cc1` it is “inactive”. The entry for `C[C@@H]1CCCCO[C@@H](CN(C)C)[C@@H](C)CN([C@H](C)CO)C(=O)c2cc(NS(=O)(=O)c3cn(C)cn3)ccc2O1` is “inactive”.

For the origin of these results see the antibiotic and cytotoxicity screens of Wong et al. (2023).
